Compounds without any hit were thinned out: in the full panel of roughly 79,000, 15% have a hit. A number with no mark means an inactive call. Cut-off read from the data, not from the text of the source: active = growth inhibition above about 70%; inactive = the rest.
Experiment: NCI Yeast Anticancer Drug Screen. Data for the rad50 strain (AID 155);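 note: 0% = growth of vehicle-only cultures of the same strain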
Settings: S. cerevisiae rad50 strain growth inhibition; at 50.0 µM; active compounds read high
Method in brief: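 Vehicle-treated cultures provide the reference for the growth inhibition reported for compound-exposed, repair-deficient yeast.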
Work on `O=C(O)/C=C/C(=O)Nc1ccc(Cl)cc1C(=O)c1ccccc1` yielded a growth inhibition of 24.6%. Compound `c1ccc(CNCCN(Cc2ccccc2)Cc2ccccc2)cc1` has a growth inhibition of 31.6%. Compound `COc1ccc(OC)c(C(C)=O)c1` has a growth inhibition of -59%. With `CCO/C(C)=C(/C(C)=O)C(=O)NC1CCCCC1` the growth inhibition was -1.65%. With `Fc1ccc(-c2cc(-c3ccc(F)cc3)cc(-c3ccc(F)cc3)c2)cc1` the growth inhibition was -0.4%. `CCN(C(=O)c1ccc([N+](=O)[O-])cc1)C(c1ccccc1)P(=O)(c1ccccc1)c1ccccc1` (stereo not drawn) gave a growth inhibition of -12.4%. `O=[N+]([O-])c1ccc(C2ON2C2CCCCC2)cc1` (stereo not drawn) showed a growth inhibition of -0.75%. In the case of `NCc1ccccc1F`, the growth inhibition is reported as -10.2%. In the case of `NC(CCC(=O)NC(CSCNC(=O)Nc1ccc(Cl)cc1)C(=O)NCC(=O)O)C(=O)O` (stereo not drawn), the growth inhibition is reported as -5.15%. For `O=C(O)CCNCCCCNCCC(=O)O`, the growth inhibition was 6.2%. `COc1ccc(/C=N\S(=O)(=O)c2ccc(OC)cc2)cc1` showed a growth inhibition of 16.3%. `O=C(N/N=C\c1cccnc1)Nc1ccc(N=Nc2ccccc2)cc1` showed a growth inhibition of 12%. `N=c1oc2ccc([N+](=O)[O-])cc2cc1C(=O)NCc1ccccc1` gave a growth inhibition of 11.3%. Work on `CCOC(OCC)C(O)c1ccccc1` (stereo not drawn) yielded a growth inhibition of -17.2%. With `COC(=O)CC1(CC(=O)O)SCCS1` the growth inhibition was -13.6%. For `CCOC(=O)/C(CC)=N\O`, the growth inhibition was 8.55%. `Cc1cc2nc(NN)[nH]c2cc1C` gave a growth inhibition of 5.15%. `CSc1nc(NC2OCC(O)C(O)C2O)cc(=O)n1C` (stereo not drawn) showed a growth inhibition of 7.25%.
